Sampled rows, rich in hits. Any-hit rate of the full collection: about 7.9%.
HCMV inh – human cytomegalovirus inhibition; HFF cells, HCMV-luciferase reporter, 72 h; stronger effect = lower value; activity change, negative = inhibition, % at 57.5 µM; hit rate 4.5% among 410,000; in the data active = activity change below about -60%; inconclusive = no clear call, values can overlap the other calls; inactive = above about -39%
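Human foreskin fibroblasts infected with luciferase-reporter HCMV at MOI 1 PFU/cell, compounds at two doses. Luciferase measured 72 h post infection; normalized to buffer-only basal and Salinomycin (10uM) controls.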
MARV entry inh – inhibitors of Marburg virus binding or cell entry. Marburg virus pseudotyped entry inhibition, cell reporter. Potency, µM (highest dose often 37.8 µM), actives largely listed as inhibitors. hit rate 1.8% among 300,000. AID 540276; calls by dose curve; tested in HEK293 cells
FMDV antiviral – antivirals against foot and mouth disease virus; FMDV antiviral cell-based qHTS; Potency, µM (series often up to 57.9 µM), hits mostly inhibitors; hit rate 1.2% among 410,000; AID 1159524; calls by dose curve; tested in HEK293T cells; also: read-out not given here; nearly all actives have a fitted effect of over 45% in size
Lassa entry inh – Lassa virus entry inhibition. Potency, µM (series often up to 37.9 µM), most hits filed as inhibitors. Lassa virus pseudotype entry inhibition, cell reporter. hit rate 1.2% among 300,000; calls by dose curve; tested in HEK293 cells; also: nearly all actives have a fitted effect of over 50% in size
HCV inh – inhibitors of hepatitis C virus infection. Huh7.5.1 HCVcc-Cre infection, luciferase reporter, 44 h. Potency, µM (doses to about 41.8 µM), most hits filed as inhibitors. hit rate 3.4% among 340,000; active = well fitted inhibition curve with a large enough effect; inconclusive = small, poorly fitted or top-dose-only effect, or another doubt; inactive = no such curve, though single readings can be large or run the other way
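Seed cells (1,000/well) for 4 h; treat with compound and infect with HCVcc-Cre, moi about 0.5. Incubate 44 h, then detect luciferase activity.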
Numbers stand for hits; i = inactive; ? = inconclusive; nt = no result given; ! = a repeat was not active.

SMILES	HCMV inh	MARV entry inh	FMDV antiviral	Lassa entry inh	HCV inh
Cc1cc(C)c(O)c(C2(O)C(=O)c3ccccc3C2=O)c1	i	i	i	i	i
COC(=O)c1ccc(-c2cc3onc(-c4ccccc4)c3c(=O)n2C)cc1	i	nt	i	nt	i
CCN(CC)CCCNC(=O)CSc1nc2c(c(C(F)(F)F)n1)CCc1ccccc1-2	i	?	i	?	15.8µM
CCOc1ccc(S(=O)(=O)/N=C(/c2ccccc2)N(C)C)cc1	i	nt	i	nt	i
Cc1ccc(S(=O)(=O)N2CCN(CC(=O)Nc3ccccc3Cl)CC2)cc1	i	nt	i	nt	i
O=C(Nc1ccccc1OCc1cc(=O)n2ccccc2n1)Nc1ccccc1C(F)(F)F	i	nt	i	?	nt
CN1C(=O)Cc2cc(S(=O)(=O)CCC(=O)Nc3ccc(Cl)cc3)ccc21	i	nt	i	i	nt
O=C(Cc1ccc(NC(=O)N2CCSc3ncccc32)cc1)NCc1cccc(Cl)c1	?	nt	i	i	nt
CCN1C(=O)C[C@H](N2CCN(c3ccc(OC)cc3)CC2)C1=O	nt	i	nt	nt	nt
C=CCN1C(=O)C2CCCCC2n2nnc(C(=O)OCC)c21 (stereo not given)	nt	i	nt	nt	nt
ON=Cc1ccnc2ccccc12	i	nt	i	nt	nt
O=C(O)CSc1nnc(-c2cccc(S(=O)(=O)N3CCCCC3)c2)o1	i	i	i	i	i
CC[n+]1c(/C=C/C=C/N(C(C)=O)c2ccccc2)sc2cc(OC)ccc21	-66	?	?	?	?
CCC(Oc1ccc(F)cc1)C(=O)Nc1nc(-c2ccc(F)cc2)ns1 (stereo not given)	-97.5	?	i	?	nt
COc1cc2c(cc1OC)C(C)N(C(=O)Nc1ccc(F)cc1)CC2 (stereo not given)	-102	nt	i	nt	i
CCOCN(C(=O)Cn1cnc2cc(C)c(C)cc21)c1c(C)cccc1CC	i	?	i	i	nt
Cc1nc(S(=O)(=O)NC2CCCCC2)c(C#N)c(C)c1Cl	?	i	i	i	i
O=C(Nc1ccc(-c2cn3ccsc3n2)cc1)c1ccc(F)c(S(=O)(=O)N2CCOCC2)c1	?	i	?	i	5.6µM
CCCCN(CC)CCCNC(=S)Nc1ccc2nc(N3CCN(CC)CC3)cc(C)c2c1	i	3.5µM	i	?	?
CCOc1ccc(CN2CCC(C(=O)Nc3cccc(-c4ccn[nH]4)c3)CC2)cc1Cl	i	nt	?	nt	?
CC(C)c1ccc(NC(=O)C2Cc3c(-c4ccccc4Oc4ccccc4)ccnc3O2)cc1 (stereo not given)	-60.8	nt	i	nt	nt
COc1ccc(OC)c(NC(=O)C(C)OC(=O)c2cc3ccccc3[nH]2)c1 (stereo not given)	i	nt	?	nt	11µM
Cc1nn(-c2ccccc2)c(Cl)c1/C=N/NC(N)=O	i	i	i	i	i
O=C(O)CCCN1C(=O)/C(=C/C=C/c2ccco2)SC1=S	?	?	?	i	i
CCOc1ccc(N2C(=O)CC(N)C2=O)cc1 (stereo not given)	i	i	i	i	5µM
SMILES	HCMV inh	MARV entry inh	FMDV antiviral	Lassa entry inh	HCV inh
CCOC(=O)c1c(NC(=O)CNCC(O)CO)sc(C)c1C (stereo not given)	i	i	i	i	?
COc1ccc(C(=O)NCC2Cc3cc(F)cc(-c4cncnc4)c3O2)cc1 (stereo not given)	nt	nt	i	nt	nt
O=C1/C(=C/c2ccccc2)SC(=S)N1CCCC(=O)N1CCCCC1CCO (stereo not given)	-101	nt	?	nt	?
COc1cc(/C=C/C(=O)OCC(=O)c2ccc(OC(F)F)cc2)ccc1O	i	i	32µM	?	10µM
Cc1ccc(C(=O)C(C(=O)/C=C/c2ccccc2)=C2SCCCS2)cc1	-97	?	11µM	22µM	?
O=C(O)c1ccccc1N/N=C\c1ccnc2ccccc12	?	3.98µM	10µM	?	i
Cc1ccc(NS(=O)(=O)c2ccc3c(c2)CC(C)N3C(=O)C2CCC2)cc1Cl (stereo not given)	-76	nt	i	i	nt
CCN(CC)c1ccc(/C=N/n2c(C)nc3ccccc3c2=O)cc1	i	nt	?	nt	?
COCc1cc(C)nc2sc(C(=O)Nc3ccccc3F)c(N)c12	i	nt	i	nt	10µM
CCOc1cccc(C(=O)Nc2cccc(NC(=O)c3ccco3)c2)c1	-62	?	i	i	?
CCN1CCN(Cc2ccc(NC(=O)c3cccc(-c4ccc5nc(NC(=O)C6CC6)sc5n4)c3)cc2C(F)(F)F)CC1	-99	nt	nt	nt	nt
CCc1cc(Cn2nc(-c3ccccc3)cc2C(=O)NCc2cccc(Br)c2)on1	?	nt	i	nt	3.2µM
Cc1ccc(NS(=O)(=O)c2ccc(Cl)c(NC(=S)NC(=O)C3CCCCC3)c2)cc1Cl	i	?	i	?	11µM
COc1ccc(-n2c(-c3ccc(Br)cc3)c[n+]3c2SC(C)C3)cc1 (stereo not given)	-96.3	?	?	?	i
CCN(C(=O)CO/N=C/c1ccc(OC)cc1OC)c1c(N)n(Cc2ccccc2)c(=O)[nH]c1=O	i	nt	i	nt	?
C[C@@H]1O[C@@H](O[C@H]2C[C@@H](O)[C@]3(CO)[C@H]4[C@H](O)C[C@]5(C)[C@@H]([C@@H]6COC(=O)C6)CC[C@]5(O)[C@@H]4CC[C@]3(O)C2)[C@H](O)[C@H](O)[C@H]1O	nt	0.32µM	nt	nt	nt
CC1=C(C(=O)N2CCOCC2)CC(CC(=O)NCCc2ccccn2)C(=O)N1CCCN1CCCC1=O (stereo not given)	i	nt	i	nt	nt
O=C(Nc1ccccc1N1CCOCC1)c1ccc(Br)o1	-63	i	i	i	?
CCOc1ccc(CCNC(=O)c2cc(Nc3ccc(C)cc3C)nc3ccccc23)cc1OCC	i	i	i	i	nt
CC[C@H](C)C(=O)O[C@H]1CCC=C2C=C[C@H](C)[C@H](CC[C@@H]3C[C@@H](O)CC(=O)O3)[C@H]21	?	?	i	i	0.56µM
Cc1ccc(N=C2S/C(=C\c3cn(CC(=O)O)c4ccccc34)C(=O)N2C)cc1	i	i	i	i	i
O=C1Nc2ccccc2N=C(c2ccc3c(c2)OCO3)C1N(C(=O)c1ccc2ccccc2c1)C1CC1 (stereo not given)	i	nt	i	nt	nt
COc1cc(C2c3cc4c(cc3OC(N3CCCC3)C2C)OCO4)cc(OC)c1O (stereo not given)	i	i	i	i	?
COc1cc(=O)n2c(c1C(=O)NCc1ccc3c(c1)OCO3)CCN(C(=O)c1cccc(F)c1)CC2	nt	nt	i	nt	nt
CCC(=O)N1CCc2cc(OC)c(OC)cc2C1COc1ccc(C(=O)OC)cc1 (stereo not given)	i	?	?	?	?

Screening data: PubChem, National Center for Advancing Translational Sciences (NCATS)
